Bioassay records from PubChem BioAssay.
miR-122 sensor: blocks miR-122 activity in Huh7 sensor cells; Huh7 miR-122 Renilla luciferase sensor, 48 h; neutral wells = 0, positive control = 100; activation (reporter increase), % at 12.5 µM; 0.3% of 340,000 active;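 active = mean replicate activation score at least 90 and every replicate individually at or above 90; inconclusive = only one of the two criteria met; inactive = neither criterion met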;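 note: higher luciferase means less miR-122 activity so hits act as miR-122 inhibitors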
MITF act: MITF TRPM1 promoter activation in melanoma cells; SK-MEL-5 TRPM1-promoter luciferase, 24 h; % of positive control, neutral wells = 0; 0.75% of 300,000 active; activation, % at 12.5 µM; AID 588334;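 active = mean activation of at least 80% with every replicate also reaching 80%; inconclusive = mean reaches 80% but some replicate falls short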;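 note: 0% = neutral control wells and 100% = parthenolide positive control wells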
Wnt act: Wnt/beta-catenin pathway activation; Wnt/beta-catenin reporter cell assay, activator, plate reader; activation, % at 9.35 µM; 1.2% of 300,000 active; AID 743398; in the data active = activation above about 30%, passing the limit was not always enough; inconclusive = no clear call, values can overlap the other calls;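 note: 0% = neutral control wells and 100% = positive control wells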
esBAF inh: inhibitors of esBAF chromatin remodeling in mouse ES cells; Bmi1-luciferase knock-in reporter, 24 h; 100% = twice the neutral-well signal; 2% of 350,000 active; reporter increase, % at 12.5 µM; in the data active = activation above about 40%; inconclusive = no clear call, values can overlap the other calls;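 note: 0% = median of the plate's neutral control wells and 100% = double that signal; a rise in the Bmi1 reporter signal indicates esBAF inhibition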
HIV Env fusion: blocks HIV Env-driven cell-cell fusion; 1.1% of 360,000 active; inhibition, % at 12.3 µM; AID 651610; HeLa-JRFL Env/CEM21 cell fusion, luciferase;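 active = mean replicate inhibition score of at least 50 and every replicate individually at or above 50; inconclusive = only one of the two criteria met; inactive = mean below 50 and not all replicates reaching 50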;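 note: 0% = plate neutral controls and 100% = maraviroc near 300 nM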
* hit, by the source's call; ? = inconclusive; . = not tested or not shown; ! = a repeat was not active; [ ] = dose if it differs, or a comment. This is a sample that favours compounds with a hit; in the whole collection about 3.4% have one here.

SMILES	miR-122 sensor	MITF act	Wnt act	esBAF inh	HIV Env fusion
COc1ccc(NS(=O)(=O)c2cc(NC(=O)c3cccs3)ccc2N2CCOCC2)cc1	45.9	-6.8	1.2	0.2	-77.1
Cc1cc(N2CCOCC2)ccc1/C=C1\SC(=O)N(C(C)C)C1=O	-5.7	59.1	-3.6	2.1	-198.4
CN(CC(=O)Nc1ccc(F)cc1)C(=O)C1Cc2ccccc2CN1S(C)(=O)=O (centres undefined)	-3.4	-5.8	-0.2	1.0	-0.4
O=C(Nc1ccc([N+](=O)[O-])cc1)Nc1ccc(Cl)cc1F	.	1.4	-0.2	.	66.0*
CN1/C(=C\C(=S)Nc2ccccc2)C(C)(C)c2ccccc21	-3.9	-8.5	-5.4	-45.8	52.9*
Cc1ccc(S(=O)(=O)N/N=C/c2ccc(OCC(=O)Nc3ccccc3Cl)cc2)cc1	219.5*	3.7	3.8	13.1	?
OC[C@@H]1[C@H](c2ccc(-c3cccnc3)cc2)[C@@H]2CN(CC3CCOCC3)CCCCN12	-1.2[16.7 µM]	.	.	.	.
CSc1cccc(NC(=O)c2[nH]c(C)c(C(C)=O)c2C)c1	37.3	133.1*	19.0	64.6*	-46.1
c1csc(-c2nnc(-c3ccc(N4CCOCC4)cc3)o2)c1	-6.4	16.7	.	-25.6	-251.3
O=C(NCc1ccccc1)[C@H]1[C@H](CO)[C@H]2Cn3c(cccc3=O)[C@@H]1N2C(=O)CC1CC1	8.9[16.7 µM]	.	.	2.0	.
O=C(c1scc2c1CCCC2)N1CCCCC1	-6.0	3.1	0.2	1.6	-16.1
COc1ccc(NC(=O)Nc2ccc3c(c2)C(=O)N([C@H](C)CO)C[C@H](C)[C@H](CN(C)C(=O)Nc2ccc4c(c2)OCO4)OCCCC[C@H](C)O3)cc1	-4.2[16.7 µM]	.	.	-0.7	-1.9[16.7 µM]
O=C(CN1C(=O)NC2(CCCCCC2)C1=O)Nc1cccc(F)c1	-3.6	.	0.4	-5.9	.
Cn1cncc1C#Cc1ccc2c(=O)c3ccccc3oc2c1	.	67.6	44.4*	?	13.4
O=c1c2c3c(sc2nc2n1CCCC2)CCCCC3	-1.7	39.2	.	.	.
O=[N+]([O-])c1cccnc1NCCc1ccccc1	-4.3	38.3	3.1	73.4*	-3.5
O=C1C(C=NCc2ccccn2)=C(O)c2ccccc21	-3.5	50.3	-1.6	73.4*	.
O=C(/C=C/c1ccccc1[N+](=O)[O-])NCc1ccc(Cl)cc1	.	0.0	-6.3	.	2.9
CC(=O)c1ccc(NC(=O)c2ccc3nc(C)sc3c2)cc1	-4.2	.	-3.3	48.8*	-16.5
Cc1ccc2c(C)c(C(=O)Nc3ccc(S(N)(=O)=O)cc3)oc2c1C	-9.5	20.8	30.0*	-2.7	5.2
CC(=O)N1CCN(c2ccc(NC(=O)c3ccc4ccccc4c3)cc2)CC1	-4.6	30.6	11.7	36.6	-7.5
CCCNC(=O)C[C@@H]1CC[C@@H]2[C@@H](COc3ccc(NC(=O)Nc4ccccc4F)cc3C(=O)N2C)O1	-50.0[16.7 µM]	.	.	-2.1	16.2[16.7 µM]
CN(C)C(=S)Nc1ccc2c(c1)OCO2	.	8.5	1.6	.	9.5
CC(C)C#Cc1cnc2c(c1)C(=O)N([C@@H](C)CO)C[C@H](C)[C@H](CN(C)C(=O)CCN1CCCCC1)O2	7.9[16.7 µM]	.	.	-1.5	-26.3[16.7 µM]
CCCC#Cc1cnc2c(c1)C(=O)N([C@@H](C)CO)C[C@@H](C)[C@@H](CN(C)C(=O)C1CCCCC1)O2	66.4[16.7 µM]	.	.	-5.8	11.3[16.7 µM]
SMILES	miR-122 sensor	MITF act	Wnt act	esBAF inh	HIV Env fusion
CO[C@@H]1CN(C)C(=O)c2ccc(NC(=O)Nc3cc(F)ccc3F)cc2OC[C@@H](C)N(C(=O)c2cnccn2)C[C@H]1C	.	.	.	-0.6	9.4[16.7 µM]
C[C@H](CO)N1C[C@H](C)[C@@H](CN(C)Cc2ccc(-c3ccccc3)cc2)Oc2ccc(N(C)C)cc2C1=O	21.7[16.7 µM]	.	.	1.1	.
Cc1[nH]c2ccccc2c1/C=C/c1nc2ccccc2c(=O)n1CCO	.	19.4	5.4	37.5*	?
CCc1ccc(C2CC3C(CN2S(=O)(=O)c2ccc(C)cc2)[C@@H](O)C[C@@H](c2ccc(CC)cc2)N3S(=O)(=O)c2ccc(C)cc2)cc1 (some centres undefined)	.	.	-10.5	.	60.6*
C/C=C/c1ccc2c(c1)O[C@@H](CN(C)C(=O)c1cnccn1)[C@H](C)CN([C@@H](C)CO)S2(=O)=O	1.1[16.7 µM]	.	.	1.0	-10.4[16.7 µM]
OCC[C@H]1C[C@H](O)[C@@H](O)[C@@]2(OCc3ccccc32)O1	-6.1	6.3	1.6	-6.0	0.6
O=C(Nc1ccc2c(c1)OCCO2)C1CCN(S(=O)(=O)c2ccccc2)CC1	177.1*	2.5	-5.6	-4.0	10.6
Nc1c(C(=O)NCc2ccco2)nnn1-c1ccccc1	-6.6	36.8	15.3	49.6*	-69.7
COc1cccc(/C=C/c2ccccn2)c1O	.	67.1	41.5*	.	-121.5
Oc1ccc(C[C@H]2CNC(=S)N2C[C@H]2CCCN2C[C@H](Cc2ccccc2)N2C[C@H](Cc3ccccc3)N(CC3CCCCC3)C2=S)cc1	.	.	-4.1	.	82.0*
Cc1cccn2c(=O)nc(SCC(=O)Nc3cccc4ccccc34)nc12	.	-10.0	-2.0	.	87.7*
COCc1cc(C)nc2sc(C(=O)Nc3nccs3)c(N)c12	-4.4	.	5.9	55.7*	-30.8
CCCC(=O)Nc1nnc(/C=C/c2ccccc2)s1	-3.6	20.1	2.6	39.9	-28.9
O=C(Nc1nc2ccccc2n1CCN1CCCC1)c1ccc(Cl)cc1	-2.4	.	2.9	48.4*	.
COCCCNC(=O)Cc1c(C)c2c(cc(C)c3c(C(C)(C)C)coc32)oc1=O	90.2*	-14.5	-5.4	0.5	-295.4
CC(=O)c1sc(NC(=O)COc2ccccc2)nc1C	-1.2	50.9	5.9	33.4	-37.0
CSc1ncccc1-c1nc2ccccc2[nH]1	-6.3	24.4	16.7	-14.5	-43.2
CO[C@@H]1CN(C)C(=O)c2cc(NS(C)(=O)=O)ccc2OC[C@H](C)N(C(=O)C2CCC2)C[C@@H]1C	0.4[16.7 µM]	.	.	6.2	-3.7[16.7 µM]
C[C@@H]1CN([C@H](C)CO)C(=O)c2cc(NC(=O)Nc3ccccc3)ccc2O[C@@H]1CN(C)Cc1ccc(-c2ccccc2)cc1	3.1[16.7 µM]	.	.	3.9	29.1[16.7 µM]
COC(=O)[C@@]1(C)[C@H]2C(=O)N(Cc3ccccc3)C(=O)[C@H]2[C@H]2CN=C(SCc3ccc(C)cc3)N21	-5.1	-1.4	-0.5	-1.9	65.1*
C[C@@H]1CN([C@@H](C)CO)C(=O)c2cc(NC(=O)NC3CCCCC3)ccc2O[C@@H](C)CCCCO[C@H]1CN(C)C(=O)Nc1ccccc1	2.6[16.7 µM]	.	.	4.0	-68.3[16.7 µM]
CC(C)NC(=O)N(C)C[C@@H]1Oc2cc(C#C[C@@H](C)O)ccc2S(=O)(=O)N([C@H](C)CO)C[C@@H]1C	-9.2[16.7 µM]	.	.	-1.4	.
CC1CCN(c2nc3ccc(C(=O)O)cc3s2)CC1	-0.4	-89.7	.	-70.6	.
C=CCN(CC=C)c1nc2ccccc2nc1C(C#N)C(=O)OCCOC (centres undefined)	-2.2	.	-1.5	-0.7	.
Cc1ccc(N(C)C(=O)CCS(=O)(=O)c2cc3c(cc2Cl)NC(=O)CO3)cc1	6.7	.	-1.7	-1.9	-10.7
Cc1ccc(NC(=O)NCC2CC2(Cl)Cl)cc1 (centres undefined)	21.1	53.5	15.0	49.9*	-3.0
N=c1c2c3c(sc2nc2n1CCCCC2)CCCCC3	1.5	69.6	.	48.3*	.
